Among all 400,000 compounds or so, about 3,700 (0.93%) were called active. Not shown: some 3% with an inconclusive outcome. The call rests on the fitted dose curve; in most records, active means well fitted inhibition curve with a large enough effect; inconclusive means small, poorly fitted or top-dose-only effect, or another doubt; inactive means no such curve, though single readings can be large or run the other way. The entries come from a sample that favours actives as a whole. Some compounds were tested as several samples or in several runs, with calls that do not always agree.
What follows are molecules tested against Vitamin D3 receptor (Homo sapiens) (UniProt P11473) (assay: Inhibitors of the vitamin D receptor (VDR): qHTS). Details: VDR-SRC2-3 peptide fluorescence polarization, 2 h; max response, negative = inhibition: stronger effect = lower value.
Sequence of Vitamin D3 receptor (Homo sapiens) (P11473 whole entry, looked up): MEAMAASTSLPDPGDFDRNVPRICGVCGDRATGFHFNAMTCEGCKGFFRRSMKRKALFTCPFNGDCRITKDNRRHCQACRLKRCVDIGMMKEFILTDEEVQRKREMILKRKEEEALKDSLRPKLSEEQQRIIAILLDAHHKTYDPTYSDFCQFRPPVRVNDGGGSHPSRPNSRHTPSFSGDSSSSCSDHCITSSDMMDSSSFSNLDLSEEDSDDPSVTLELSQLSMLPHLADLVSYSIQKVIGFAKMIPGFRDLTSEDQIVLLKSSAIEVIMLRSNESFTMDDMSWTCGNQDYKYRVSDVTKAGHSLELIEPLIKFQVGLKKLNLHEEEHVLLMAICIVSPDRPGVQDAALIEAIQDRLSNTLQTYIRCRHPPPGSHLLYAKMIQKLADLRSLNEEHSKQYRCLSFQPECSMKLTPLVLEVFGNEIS
How it was run: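 VDR–SRC2-3 interaction, FP format. Cmpds 23 nl via pintool, brief spin, 2 h ambient incubation.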
With `COc1ccc(Cn2c(=O)n(-c3ccccc3C)c(=O)c3c4c(sc32)CN(C(C)=O)CC4)cc1` the max response, negative = inhibition was 7.19% (inactive). For `O=c1c(O)c(Br)ccc2c(Br)c(O)c(O)c(O)c12`, the Potency was 7.94 µM (active). With `COc1ccc(-c2onc(C)c2C)cc1S(=O)(=O)NCC1CCN(Cc2cccc(F)c2)CC1` the max response, negative = inhibition was -0.795% (inactive). For `Cc1ccc(-c2nc3ccccn3c2Nc2ccc(F)cc2)o1`, the max response, negative = inhibition was -13.1% (inactive). In the case of `CN(Cc1ccco1)c1cc(-c2ccccc2C(F)(F)F)ncn1`, the Potency is reported as 39.8 µM (active). For `Cc1ccc(C)c(N2CCN(C(=O)Cn3ncc4c(=O)oc5ccc(C)cc5c43)CC2)c1`, the max response, negative = inhibition was -7.32% (inactive). In the case of `O=C(O)c1ccc(Nc2nc(-c3ccccc3)c3cc(Br)ccc3n2)cc1`, the max response, negative = inhibition is reported as -8.21% (inactive). `CC(C)NC(=O)N1CC[C@@]2(CCCN(C(=O)c3ccco3)C2)C1` was tested, and the max response, negative = inhibition was -6.63% (inactive). `C=CCOC(=O)C(=C)C` was tested, and the max response, negative = inhibition was 10.1% (inactive). For `CCc1nn(CC(=O)Nc2cccc(C)c2C)c(=O)c2cc3sccc3n12`, the max response, negative = inhibition was -8.74% (inactive). For `NC(=O)C1(C(N)=O)OC1c1ccc(Cl)cc1Cl` (centres undefined), the Potency was 14.1 µM (active). `CCOC(=O)C1(CCOC)CCN(Cc2ccc(C(=O)OC)cc2)CC1` was tested, and the max response, negative = inhibition was 15.5% (inactive). With `Oc1ccccc1N1CCN(c2ncnc3sc(-c4ccccc4)cc23)CC1` the Potency was 22.4 µM (active). With `Cc1nnc(NC(=O)C(c2ccccc2)c2ccccc2)s1` the max response, negative = inhibition was 13.7% (inactive). In the case of `CSc1nc(Nc2ccc(F)cc2)cc(-c2ccccc2)n1`, the max response, negative = inhibition is reported as 5.7% (inactive). `COc1cc(C(=O)N2CCC(c3ccncc3)CC2)cc(OC)c1OC` was tested, and the max response, negative = inhibition was 6.52% (inactive). In the case of `Cc1ccc(-c2noc(-c3nnn(-c4cccc(C(F)(F)F)c4)c3N)n2)cc1`, the max response, negative = inhibition is reported as 7.83% (inactive). `COc1ccc2c(c1)c(N1CCCC1=O)c(C(=O)Nc1ccccc1C(F)(F)F)n2C` was tested, and the max response, negative = inhibition was 13.2% (inactive). For `COc1ccc2oc(-c3ccc(C)c(NC(=O)c4sc5ccccc5c4Cl)c3)nc2c1`, the max response, negative = inhibition was -13.7% (inactive). With `COC(=O)c1sc(N2CCN(Cc3ccccc3)CC2)nc1N` the max response, negative = inhibition was 1.38% (inactive). In the case of `CCOCCCNC(=O)c1cn(CC)c2ccc(S(=O)(=O)N3CCc4ccccc4C3)cc2c1=O`, the max response, negative = inhibition is reported as -6.66% (inactive). For `C#CCOc1ccccc1/C=C1/C(=O)ON=C1C`, the max response, negative = inhibition was -13.5% (inactive). `Cc1ccccc1NC(=O)c1c(NC(=O)c2ccccc2F)sc2c1CCC(C)C2` (centres undefined) was tested, and the max response, negative = inhibition was -12.5% (inactive). In the case of `O=[N+]([O-])c1ccccc1SNc1ccccn1`, the max response, negative = inhibition is reported as -25% (inactive). For `COc1ccc(-c2cc(C(=O)NC(C(=O)O)C(C)C)c(C)o2)cc1OC` (centres undefined), the max response, negative = inhibition was -0.859% (inactive). With `Cc1ccc(CS(=O)(=O)CCC(=O)NCc2ccc(F)cc2)cc1` the max response, negative = inhibition was -16.2% (inactive). `COc1cc(CNC2CCCC2)c(Br)cc1OCc1ccccc1` was tested, and the max response, negative = inhibition was 18.9% (inactive). For `CC(C)n1cnc2c(NCc3ccccc3)cc(OCC3CCN(C)CC3)cc21`, the Potency was 50.1 µM (active). `Cc1ccc(-n2c(N)c(C(=O)N3CCOCC3)sc2=S)c(C)c1` was tested, and the Potency was 79.4 µM (active). `Cc1ccc(C(NC(=O)N2CCCC2)C(Cl)(Cl)Cl)cc1F` (centres undefined) was tested, and the max response, negative = inhibition was 6.9% (inactive). In the case of `COc1cc(-c2cc3n(C)c(C)c(CCC(=O)Nc4ccc(F)cc4)c(=O)n3n2)cc(OC)c1OC`, the max response, negative = inhibition is reported as -2.64% (inactive). In the case of `O=C1C(Cl)=C(Oc2ccccc2)C(=O)c2ccccc21`, the Potency is reported as 7.08 µM (active). In the case of `CCOc1ccc(C(=O)N2CCN(CCc3ccccn3)CC2)cc1`, the max response, negative = inhibition is reported as -7.3% (inactive). `CCn1cc(CCC(=O)NCc2ccc(F)cc2)c2ccccc21` was tested, and the max response, negative = inhibition was -3.64% (inactive). `Cc1ccc(C(=O)N2CCCC2)c(F)c1F` was tested, and the Potency was 44.7 µM (active). In the case of `Cc1ccc(Cl)cc1-n1ncc2c(N3CCC(C(N)=O)CC3)ncnc21`, the max response, negative = inhibition is reported as -9.07% (inactive). For `Cc1cccc(Oc2c([N+](=O)[O-])c(=O)n(C)c3ccccc23)c1`, the Potency was 39.8 µM (active). With `COc1cc(NC(=O)CSc2nc3nc(C)c(Cc4ccc(C)cc4)c(C)n3n2)cc(OC)c1OC` the max response, negative = inhibition was 12.5% (inactive). For `C=C(C)C1CC=C(CO)CC1` (centres undefined), the max response, negative = inhibition was 1.87% (inactive). With `Cc1cc(C)nc(NS(=O)(=O)c2ccc(NC(=O)c3cc(=O)c4ccc(C)c(C)c4o3)cc2)n1` the max response, negative = inhibition was 19.7% (inactive). `CCCCC(=O)NC(c1ccc(OC)c(OC)c1)c1ccc2cccnc2c1O` (centres undefined) was tested, and the max response, negative = inhibition was 6.08% (inactive). In the case of `O=C(CN1CCC(O)(c2ccccc2)CC1)Nc1ccc2c(c1)OCCO2`, the max response, negative = inhibition is reported as 0.904% (inactive). In the case of `COc1cc(Nc2nc(-c3ccc(OC)c(OC)c3)nc3ccccc23)cc(OC)c1`, the max response, negative = inhibition is reported as 19% (inactive). `CCOc1ccc(N(CC(=O)OC)S(=O)(=O)c2c(C)noc2C)cc1` was tested, and the Potency was 89.1 µM (active). In the case of `CC(C)[C@@H](NC(=O)OC(C)(C)C)C(=O)NCC1CCC(C(=O)N[C@@H](Cc2ccccc2)C(=O)O)CC1` (some centres undefined), the max response, negative = inhibition is reported as -5.18% (inactive). In the case of `CCOc1ccc(NC(=O)CSc2c3c(nc4ccccc24)CCCC3)cc1`, the max response, negative = inhibition is reported as 0.351% (inactive). With `O=C(c1ccc(CSc2ccccc2)cc1)N1CCCCCC1` the max response, negative = inhibition was -7.06% (inactive). For `O=C(O)CCn1cc(/C=C/C(=O)c2ccc(Cl)cc2)c(-c2cccc(Br)c2)n1`, the Potency was 15.8 µM (active). With `O=S(=O)(O)c1cc2onnc2c2ccccc12` the Potency was 17.8 µM (active). `Cc1ccc(NC(=O)C2CCN(S(=O)(=O)c3cc(-c4noc(C)n4)ccc3C)CC2)c(C)c1` was tested, and the max response, negative = inhibition was 14.7% (inactive). In the case of `COc1ccc(N=Nc2c(-c3ccc(OC)cc3)[nH]oc2=O)cc1`, the max response, negative = inhibition is reported as -12% (inactive). With `COc1ccc(OCCCn2c(C)nc3cc(C)c(C)cc32)cc1` the max response, negative = inhibition was 10% (inactive). In the case of `O=C(Nc1cccc(Cl)c1)c1csnn1`, the max response, negative = inhibition is reported as -5.14% (inactive). `COc1ccc2[nH]c3c(c2c1)CCN(C(=O)CCC1CCCC1)C3c1ccc(F)cc1` (centres undefined) was tested, and the max response, negative = inhibition was 12.3% (inactive). With `Cc1ccc(CS(=O)(=O)c2ncc(Cl)c(C(=O)Nc3nnc(C)s3)n2)cc1` the Potency was 25.1 µM (active). With `N#Cc1c(-c2ccccc2)nc(SCc2cccc(C(F)(F)F)c2)[nH]c1=O` the Potency was 79.4 µM (active). With `COc1cc(CNCCSc2nnnn2C)ccc1OCc1ccc(Cl)cc1Cl` the max response, negative = inhibition was 1.83% (inactive). `COc1ccc(NC(=O)c2cc3cc(C)ccc3n2C)cc1` was tested, and the max response, negative = inhibition was 8.19% (inactive). For `CCCCOc1ccc(CN2C(=O)C(=O)c3cc(Br)cc(C)c32)cc1OC`, the Potency was 14.1 µM (active). In the case of `COc1ccc(Cl)cc1NC(=O)C(C)Sc1nc2c(c(=O)[nH]1)CCCC2` (centres undefined), the max response, negative = inhibition is reported as 5.96% (inactive). `COc1cccc(-c2nnc3n(CCc4ccccc4)c(=O)c4ccccc4n23)c1O` was tested, and the max response, negative = inhibition was 17.6% (inactive). In the case of `CSc1sc(C(=O)NC(=O)NCc2cccnc2)c(C)c1-c1ccon1`, the max response, negative = inhibition is reported as 1.93% (inactive). `COCCOC(=O)c1sc(=S)n(CCOC)c1N` was tested, and the max response, negative = inhibition was -9.87% (inactive). For `O=[N+]([O-])c1c(NCCO)cc(Sc2nc3ccccc3s2)c2nonc12`, the Potency was 14.1 µM (active). For `O=C(Nc1ccccc1-c1nnn(CC(=O)N2CCN(c3ccccc3)CC2)n1)c1cccs1`, the max response, negative = inhibition was -0.102% (inactive). With `O=C(C1CCCN(S(=O)(=O)c2cccc3nonc23)C1)N1CCN(c2ccccc2F)CC1` (centres undefined) the max response, negative = inhibition was -15.4% (inactive). In the case of `CC1=NN(c2ccc(Cl)c(C(=O)O)c2)C(=O)/C1=C/c1ccc(-c2ccccc2[N+](=O)[O-])o1`, the Potency is reported as 50.1 µM (active). `COc1cc(/C=C2/C(=O)NN(c3ccc(F)cc3)C2=O)cc([N+](=O)[O-])c1O` was tested, and the max response, negative = inhibition was -24.2% (inactive). In the case of `Cc1ccccc1CCNC(=O)C1CCN(c2nc3ccccc3nc2C(F)(F)F)CC1`, the max response, negative = inhibition is reported as 5.88% (inactive). With `Cc1ccc(S(=O)(=O)c2nc(-c3cccs3)oc2NCc2cccnc2)cc1` the max response, negative = inhibition was -8.24% (inactive). With `Cc1ccnc(-n2sc3ccccc3c2=O)n1` the Potency was 25.1 µM (active). With `Cc1ccc(C2=C/C(=C\c3cccnc3)C(=O)O2)cc1` the max response, negative = inhibition was -0.781% (inactive). With `Cc1c(Cl)cccc1NC(=O)c1noc2c1CCCC2` the max response, negative = inhibition was -14.6% (inactive). `Cc1cccc(C)c1NC(=O)NC1=CCCN1C` was tested, and the max response, negative = inhibition was 8.2% (inactive). With `Cc1cccc(N2CCN(C(=O)CCn3c(=O)c4cccn4c4cccnc43)CC2C)c1` (centres undefined) the max response, negative = inhibition was -1.09% (inactive). For `CCOC(=O)C1CCN(C(=O)Nc2ccc(Cl)cc2)CC1`, the max response, negative = inhibition was 6.67% (inactive). For `Nc1ncc(S(=O)(=O)Nc2ccc(OC(F)(F)F)cc2)cn1`, the max response, negative = inhibition was 5.75% (inactive). With `OCC(CO)NC1C[C@](O)(CO)[C@@H](O)[C@H](O)[C@H]1O` (some centres undefined) the max response, negative = inhibition was 1.5% (inactive). For `Cn1c(N)c(C(=O)COC(=O)/C=C/c2cccc(C(F)(F)F)c2)c(=O)n(C)c1=O`, the max response, negative = inhibition was 8.93% (inactive). `COc1ccc(CCNC(=O)c2ccc(CSCc3ccc(C)cc3)o2)cc1OC` was tested, and the max response, negative = inhibition was 9.55% (inactive). With `CCC(=O)Nc1cccc(C(=O)OCc2cc(=O)n3nc(CC)sc3n2)c1` the max response, negative = inhibition was 7.59% (inactive). For `O=C(c1cc(-c2ccc(F)cc2)on1)N1CCN(c2ccc(F)cc2)CC1`, the Potency was 70.8 µM (active) and the max response, negative = inhibition was -26.1% (inactive). In the case of `Cc1ccc2nc(CNC(=O)c3ccccc3)[nH]c2c1`, the max response, negative = inhibition is reported as 11.1% (inactive). For `COc1ccc(-c2nc3nc(C)cc(C)n3c2Nc2c(C)cccc2C)cc1`, the max response, negative = inhibition was -18.2% (inactive). In the case of `COC1=CC(=O)OC(c2ccc(OC)cc2)C1` (centres undefined), the max response, negative = inhibition is reported as 6.19% (inactive). `COc1ccc(-c2nc3sc(CCNS(=O)(=O)c4ccc(F)c(C)c4)c(C)n3n2)cc1` was tested, and the max response, negative = inhibition was 16% (inactive). For `O=C(c1cnn(-c2ccc(F)cc2)c1-n1cccc1)N1CCN(c2ccc(F)cc2)CC1`, the max response, negative = inhibition was -3.32% (inactive). `COc1ccc(Cn2ccn(Cc3cccc(OC)c3)c(=O)c2=O)cc1` was tested, and the max response, negative = inhibition was 6.97% (inactive).

From PubChem BioAssay AID504847 (National Center for Advancing Translational Sciences (NCATS), 2011)
On the % scale 0 is the no-effect control and ±100 the full control effect; potency means the concentration at half of the fitted maximal effect.
